Measurements: the supplement of paper PMC7530171
Counter-ions that a name gives are not always drawn. ± gives the standard deviation.

What follows are compounds tested on THP-1 (assay: THP-1 cell loss relative to DMSO control; higher = more host cell loss (toxicity); extreme values may be limits of the assay). Settings: 10 µM; 4 days; infection: M. tuberculosis H37Rv.
Description: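 OICR kinase inhibitor library screened in duplicate at 10 uM against M. tuberculosis-infected THP-1 macrophages, 4 days at 37 C. THP-1 cell loss (cytotoxicity or loss of adherence) was quantified from Hoechst-stained nuclei counts by high-content imaging and normalised to the 1% DMSO control; 100 = complete loss of host cells.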

Question: With CNC(=O)c1ccccc1Sc1ccc2c(/C=C/c3ccccn3)n[nH]c2c1 [Axitinib] as the compound, how does the THP-1 cell loss read?
Answer: 14.9 ± 11%

Question: Which THP-1 cell loss does the source give for Cn1c(=O)n(-c2ccc(C(C)(C)C#N)cc2)c2c3cc(-c4cnc5ccccc5c4)ccc3ncc21 here?
Answer: 36.6 ± 7.3%

Question: With O=C1Nc2ccc(I)cc2/C1=C/c1cc(Br)c(O)c(Br)c1 as the compound, how does the THP-1 cell loss read?
Answer: 20.5 ± 16%

Question: Which THP-1 cell loss does the source give for O=c1c(-c2ccc(O)cc2)coc2cc(O)cc(O)c12 [Genistein] here?
Answer: 4.45 ± 2.2%

Question: How did the THP-1 cell loss turn out when O=C1NCCCc2c1oc1ccc(O)cc21 was run?
Answer: 6.23 ± 8.8%

Question: How did the THP-1 cell loss turn out when Cn1c(Nc2ccc(C(F)(F)F)cc2)nc2cc(Oc3ccnc(-c4ncc(C(F)(F)F)[nH]4)c3)ccc21 was run?
Answer: 100%

Question: With COc1ccc(OC)c2c(=S)c3ccccc3[nH]c12 as the compound, how does the THP-1 cell loss read?
Answer: 9.79 ± 3.8%

Question: Which THP-1 cell loss does the source give for O=c1[nH]ccc2c(S(=O)(=O)N3CCCNCC3)cccc12 [HA 1100 hydrochloride] here?
Answer: 0%

Question: With COc1cc2nccc(Oc3ccc(NC(=O)Nc4ccc(F)cc4F)c(F)c3)c2cc1OC as the compound, how does the THP-1 cell loss read?
Answer: 8.51 ± 5.2%

Question: How did the THP-1 cell loss turn out when CS(=O)(=O)CCNCc1ccc(-c2ccc3ncnc(Nc4ccc(OCc5cccc(F)c5)c(Cl)c4)c3c2)o1 [Lapatinib ditosylate] was run?
Answer: 100%

Question: For CC[C@H](Nc1ncnc2[nH]cnc12)c1nc2cccc(F)c2c(=O)n1-c1ccccc1, which THP-1 cell loss is on record?
Answer: 35.9 ± 6.3%

Question: With O=C(Nc1ccc(-c2cn[nH]c2)cc1)C1COc2ccccc2O1 (stereo not given) [Rho Kinase Inhibitor V] as the compound, how does the THP-1 cell loss read?
Answer: 6.82 ± 9.6%

Question: With CCCOc1ccc(/C=C2/SC(=O)NC2=O)cc1 [PIM1/2 Kinase Inhibitor VI] as the compound, how does the THP-1 cell loss read?
Answer: 4.36 ± 6.2%

Question: How did the THP-1 cell loss turn out when Cc1[nH]c(/C=C2\C(=O)Nc3cc(-c4ccccc4)ccc32)c(C)c1CCC(=O)O was run?
Answer: 6.62 ± 9.4%

Question: Which THP-1 cell loss does the source give for COc1ccc(Cl)cc1NC(=O)Nc1cc(C)nc2ccccc12 here?
Answer: 9.3 ± 13%

Question: Cc1ccc(NC(=O)c2cccc(C(C)(C)C#N)c2)cc1Nc1ccc2ncn(C)c(=O)c2c1 was tested. Which THP-1 cell loss did it give?
Answer: 100%

Question: For CN(C)CCOc1ccc(-c2nc(-c3ccncc3)c(-c3ccc4c(c3)CC/C4=N\O)[nH]2)cc1, which THP-1 cell loss is on record?
Answer: 72.3 ± 11%

Question: O=S(=O)(c1cccc2cnccc12)N1CCCNCC1 [Fasudil HCl] was tested. Which THP-1 cell loss did it give?
Answer: 0.204 ± 0.29%

Question: Which THP-1 cell loss does the source give for CC(C)c1cnn2c(NCc3ccccc3)cc(NCCCCCCN)nc12 [BS-181 hydrochloride] here?
Answer: 90.8 ± 13%

Question: O=Nc1c(-c2c(O)[nH]c3cc(Br)ccc23)[nH]c2ccccc12 [6-bromoindirubin-3'-oxime] was tested. Which THP-1 cell loss did it give?
Answer: 100%

Question: Nc1cc(N)c(N)cc1N [FAK Inhibitor 14] was tested. Which THP-1 cell loss did it give?
Answer: 11.9 ± 4%

Question: Cn1cc(-c2ccc3nnc(C(F)(F)c4ccc5ncccc5c4)n3n2)cn1 was tested. Which THP-1 cell loss did it give?
Answer: 13.4 ± 19%

Question: How did the THP-1 cell loss turn out when Cn1c2ccccc2c2c3c(c4c5ccccc5n(CCC#N)c4c21)CNC3=O was run?
Answer: 32.2 ± 18%

Question: O=S(=O)(Nc1ccccn1)c1ccc(N=Cc2c(O)[nH]c3ccc4ncsc4c23)cc1 was tested. Which THP-1 cell loss did it give?
Answer: 100%

Question: How did the THP-1 cell loss turn out when NC1(c2ccc(-c3nc4ccn5c(=O)[nH]nc5c4cc3-c3ccccc3)cc2)CCC1 was run?
Answer: 34.3 ± 6.7%

Question: With COc1cc2c(Oc3ccc4[nH]c(C)cc4c3F)ncnc2cc1OCCCN1CCCC1 [Cediranib] as the compound, how does the THP-1 cell loss read?
Answer: 91.7 ± 12%

Question: O=C(NOCC1CC1)c1cc(Br)c(F)c(F)c1Nc1ccc(I)cc1Cl was tested. Which THP-1 cell loss did it give?
Answer: 55.1 ± 9.2%

Question: Cc1cc(I)ccc1Nc1c(C(=O)NOCC2CC2)cc(F)c(F)c1F was tested. Which THP-1 cell loss did it give?
Answer: 100%

Question: Nc1nc(Nc2ccc(S(N)(=O)=O)cc2)nn1C(=S)Nc1c(F)cccc1F [Cdk1/2 Inhibitor III] was tested. Which THP-1 cell loss did it give?
Answer: 5.81 ± 8.1%

Question: Which THP-1 cell loss does the source give for COc1cc2ncnc(Nc3ccc(F)c(Cl)c3)c2cc1OCCCN1CCOCC1 [Gefitinib] here?
Answer: 12.5 ± 5.5%

Question: How did the THP-1 cell loss turn out when c1cc(-c2cnn3cc(-c4ccc(OCCN5CCCCC5)cc4)cnc23)ccn1 [Dorsomorphin dihydrochloride] was run?
Answer: 100%

Question: O=C(O)c1ccc(-c2c[nH]c3ncc(-c4ccccc4)cc23)cc1C1CCCC1 was tested. Which THP-1 cell loss did it give?
Answer: 9.42 ± 6.5%

Question: With CC[C@@H]1C(=O)N(C)c2cnc(Nc3ccc(C(=O)NC4CCN(C)CC4)cc3OC)nc2N1C1CCCC1 as the compound, how does the THP-1 cell loss read?
Answer: 100%

Question: With Cn1cc(C2=C(c3cn(CCCSC(=N)N)c4ccccc34)C(=O)NC2=O)c2ccccc21 [Ro-31-8220 mesylate] as the compound, how does the THP-1 cell loss read?
Answer: 100%

Question: With COc1cc(N2CCC(N3CCN(C)CC3)CC2)ccc1Nc1ncc(Cl)c(Nc2ccccc2S(=O)(=O)C(C)C)n1 as the compound, how does the THP-1 cell loss read?
Answer: 26.4 ± 0.6%

Question: For N#CCNC(=O)c1ccc(-c2ccnc(Nc3ccc(N4CCOCC4)cc3)n2)cc1, which THP-1 cell loss is on record?
Answer: 100%

Question: How did the THP-1 cell loss turn out when CN(C)C[C@@H]1CCn2cc(c3ccccc32)C2=C(C(=O)NC2=O)c2cn(c3ccccc23)CCO1 was run?
Answer: 100%

Question: For NS(=O)(=O)c1ccc(Nc2nc(OCC3CCCCC3)c3[nH]cnc3n2)cc1, which THP-1 cell loss is on record?
Answer: 0.876 ± 1.2%

Question: Which THP-1 cell loss does the source give for NCc1ccc(Nc2ncc(F)c(Nc3ccccc3)n2)cc1 [Dianilinopyrimidine_01] here?
Answer: 88.5 ± 16%

Question: How did the THP-1 cell loss turn out when CN(C)S(=O)(=O)c1ccc2c(c1)/C(=C/c1cc3c([nH]1)CCCC3)C(=O)N2 was run?
Answer: 7.5 ± 1.4%
